Test results as given in PubChem BioAssay (NCATS).
Where “and” joins values, the source holds several entries; their conditions need not be identical. Equal entries are not always repeated. Inconclusive results are not listed. A call without a number means that no potency is given here. Calls of active or inactive are those of the source. The call rests on the fitted dose curve; in most records, active means well fitted curve in the direction sought with a large enough effect; inconclusive means small, poorly fitted or top-dose-only effect, or another doubt; inactive means no such curve, though single readings can be large; an effect the other way counts as inactive or inconclusive.

How the values were obtained:
[1] = target: N-terminal Xaa-Pro-Lys N-methyltransferase 1 (Homo sapiens) (UniProt Q9BV86); experiment: qHTS Assay for Inhibitors of N-terminal methyltransferase 1 (NTMT1): LOPAC validation of the NTMT1 SAHH-coupled ThioGlo3 Assay (AID 1347143);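 further: SAH from peptide methylation measured as thiol fluorescence via SAHH coupling and ThioGlo3; nearly all actives have a fitted effect of over 70% in size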; further: potency means the concentration at half of the fitted maximal effect
Chain of N-terminal Xaa-Pro-Lys N-methyltransferase 1 (Homo sapiens) (Q9BV86 whole entry, looked up): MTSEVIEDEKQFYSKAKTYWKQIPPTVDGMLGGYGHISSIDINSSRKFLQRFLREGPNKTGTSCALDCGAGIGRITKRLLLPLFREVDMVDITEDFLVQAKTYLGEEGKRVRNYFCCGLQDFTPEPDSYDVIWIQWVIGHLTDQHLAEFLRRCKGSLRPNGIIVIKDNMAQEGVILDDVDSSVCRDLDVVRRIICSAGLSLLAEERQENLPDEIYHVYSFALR
In short: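 In this qHTS pilot against the LOPAC set, 125nM NTMT1 met compounds tested at multiple concentrations, and fluorescence was normalized to background.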

[2] = test system: Zika virus NS2B-NS3 protease (unlinked); experiment: Optimization of GU AMC qHTS for Zika virus inhibitors: Unlinked NS2B-NS3 protease assay (AID 1347151); further: nearly all actives have a fitted effect of over 80% in size; further: potency means the concentration at half of the fitted maximal effect
In short: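 Percent inhibition is derived from the 15-min change in AMC fluorescence, normalized against no-inhibitor and no-enzyme controls, then fitted to a 4-parameter Hill curve. Aprotinin was the intraplate control.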

[3] = test system: Zika virus NS2B-NS3 protease; experiment: Primary screen GU AMC qHTS for Zika virus inhibitors (AID 1347154); further: nearly all actives have a fitted effect of over 70% in size; further: potency means the concentration at half of the fitted maximal effect
In short: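 Unlinked Zika NS2B hydrophilic domain/NS3 protease domain noncovalent complex (25 nM final) in 10 mM Tris-HCl pH 8.0, 0.01% Tween 20, with AMC peptide substrate. Fluorescence (ex 340, em 450 nm) change over 15 min, room temperature; percent inhibition fitted to 4-parameter Hill equation.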

[4] = test system: Zika virus NS2B-NS3 protease (unlinked complex); experiment: Primary screen GU Rhodamine qHTS for Zika virus inhibitors: Unlinked NS2B-NS3 protease assay (AID 1347159); further: nearly all actives have a fitted effect of over 60% in size
In short: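 Percent inhibition came from the 15-min rise in Rhodamine110 fluorescence (1.5 microM substrate, ~15% conversion), normalized to no-inhibitor and no-enzyme wells and Hill-fitted. Unlinked protease, 25 nM, pH 8.0 Tris buffer; compounds up to 114 microM, 15-min preincubation.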

[5] = target: Furin (Homo sapiens) (UniProt P09958); experiment: Furin counterscreen qHTS for Zika virus inhibitors (AID 1347149); further: nearly all actives have a fitted effect of over 70% in size; further: potency means the concentration at half of the fitted maximal effect
Chain of Furin (Homo sapiens) (P09958 whole entry, looked up): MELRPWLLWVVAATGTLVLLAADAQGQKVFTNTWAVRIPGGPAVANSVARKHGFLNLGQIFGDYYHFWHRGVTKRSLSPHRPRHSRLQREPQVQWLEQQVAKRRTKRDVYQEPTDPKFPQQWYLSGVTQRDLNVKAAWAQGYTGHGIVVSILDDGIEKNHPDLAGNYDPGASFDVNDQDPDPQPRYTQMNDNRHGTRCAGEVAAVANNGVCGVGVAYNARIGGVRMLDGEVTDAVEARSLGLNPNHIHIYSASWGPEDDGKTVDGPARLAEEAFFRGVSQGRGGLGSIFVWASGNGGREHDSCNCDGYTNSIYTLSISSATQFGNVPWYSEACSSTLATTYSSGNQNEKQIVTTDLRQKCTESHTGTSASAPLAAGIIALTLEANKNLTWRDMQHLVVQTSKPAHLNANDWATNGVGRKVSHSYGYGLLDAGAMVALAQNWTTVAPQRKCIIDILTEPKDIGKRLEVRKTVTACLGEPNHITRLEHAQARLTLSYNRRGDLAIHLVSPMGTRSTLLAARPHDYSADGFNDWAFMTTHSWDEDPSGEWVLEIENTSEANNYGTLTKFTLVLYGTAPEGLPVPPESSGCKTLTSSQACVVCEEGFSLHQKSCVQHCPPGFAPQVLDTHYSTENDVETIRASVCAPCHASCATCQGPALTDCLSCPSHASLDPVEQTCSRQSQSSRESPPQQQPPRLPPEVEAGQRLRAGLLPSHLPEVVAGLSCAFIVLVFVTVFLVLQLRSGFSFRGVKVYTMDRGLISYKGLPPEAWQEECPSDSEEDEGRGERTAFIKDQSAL
In short: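 Counterscreen measures cleavage of 2 microM BOC-RVRR-AMC, below its ~15 microM Km, by 5 nM full-length human furin at pH 7.0 after a 15-min compound preincubation. Inhibition derives from the 15-min fluorescence increase at 37C.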

[6] = test system: Zika virus NS2B-NS3 protease (linked construct); experiment: Confirmatory screen NINDS AMC qHTS for Zika virus inhibitors (AID 1347152); further: nearly all actives have a fitted effect of over 70% in size; further: potency means the concentration at half of the fitted maximal effect
In short: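 In this dose-response qHTS, AMC release from 10 microM Bz-Nle-KRR-AMC by 1 nM linked protease is measured over 15 minutes (about 20% conversion) at pH 8.0. Percent inhibition is fitted to a 4-parameter Hill curve.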

[7] = test system: Zika virus NS2B-NS3 protease (unlinked complex); experiment: Confirmatory screen GU AMC qHTS for Zika virus inhibitors (AID 1347153); further: nearly all actives have a fitted effect of over 70% in size
In short: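 Compounds were preincubated 15 min at room temperature with 25 nM noncovalent NS2B-NS3 protease at pH 8.0; AMC substrate added at 10 microM and 15-min fluorescence gain (340/450 nm) converted to percent inhibition, fitted 4-parameter.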

[8] = Confirmatory screen GU Rhodamine qHTS for Zika virus inhibitors qHTS (AID 1347157); details: purified enzyme assay, Rhodamine110 substrate fluorescence, 15 min
In short: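 Percent inhibition derives from the 15-min fluorescence change (ex 480, em 540 nm), normalized to no-enzyme and no-inhibitor wells. Reactions contained 25 nM NS2B-NS3 complex and 1.5 microM substrate in 10 mM Tris-HCl pH 8.0.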

[9] = ZIKV-mCherry secondary qHTS for Zika virus inhibitors (AID 1347158); further: top concentration of the series differs between compounds
In short: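 Percent infection is the share of Hoechst-identified Vero nuclei with mCherry signal above 450 RFU (3 SD over negative controls). Cells were infected with recombinant ZIKV-mCherry at MOI 1 after compound addition and imaged 48–72 h later.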

For Oc1ccc2ccccc2c1SSc1c(O)ccc2ccccc12, the Potency [1] was 35.5 µM (active) and the Potency [2] was 10.6 µM (active).
For Cc1cccc(-c2[nH]ncc2-c2ccc3ncccc3n2)n1, the Potency [1] was “inactive”, the Potency [2] was “inactive” and the Potency [3] was “inactive”.
With Cc1cc(Cl)ccc1OCCCC(=O)NO the Potency [2] was “inactive” and the Potency [3] was “inactive”.
For C[C@H](Cc1ccc(O)c(O)c1)[C@@H](C)Cc1ccc(O)c(O)c1, the Potency [1] was 10 µM (active) and the Potency [2] was 9.47 µM (active).
In the case of NC(=NCc1ccccc1)NC(=O)c1nc(Cl)c(N)nc1N, the Potency [1] is reported as 56.2 µM (active), the Potency [2] is reported as 26.7 µM (active) and the Potency [3] is reported as “inactive”.
For CC(C)c1ccc2c(c1)c(SC(C)(C)C)c(CC(C)(C)C(=O)O)n2Cc1ccc(Cl)cc1, the Potency [1] was “inactive”, the Potency [2] was 1.34 µM (active) and the Potency [3] was “inactive”.
In the case of CNC[C@H](O)c1ccc(O)c(O)c1, the Potency [1] is reported as “inactive”, the Potency [2] is reported as “inactive” and the Potency [3] is reported as “inactive”.
For O=C1c2ccccc2-c2n[nH]c3cccc1c23, the Potency [2] was 11.9 µM (active) and the Potency [3] was “inactive”.
For COc1ccc2cc([C@H](C)C(=O)O)ccc2c1, the Potency [2] was 23.8 µM (active), the Potency [3] was “inactive” and the Potency [4] was “inactive”.
With Cc1cc(O)c2c(c1)C(=O)c1cc(O)cc(O)c1C2=O the Potency [1] was 17.8 µM (active), the Potency [2] was 15 µM (active) and the Potency [3] was “inactive”.
For O=C(O)c1cn(-c2ccc(F)cc2)c2cc(N3CCNCC3)c(F)cc2c1=O, the Potency [5] was 24.1 µM (active) and the Potency [6] was 24.1 µM (active) and 27.1 µM (active).
For O=c1cc(N2CCOCC2)oc2c(-c3ccccc3)cccc12, the Potency [2] was 26.7 µM (active) and the Potency [3] was “inactive”.
With C[C@@H](c1ncncc1F)[C@](O)(Cn1cncn1)c1ccc(F)cc1F the Potency [1] was “inactive”, the Potency [2] was “inactive” and the Potency [3] was “inactive”.
With O=C1NC(=O)C(c2ccccc2[N+](=O)[O-])=C1Nc1ccc(O)c(Cl)c1 the Potency [1] was 28.2 µM (active), the Potency [2] was “inactive” and the Potency [3] was “inactive”.
For Clc1ccc2c(N3CCN(CCCN4CCN(c5ccnc6cc(Cl)ccc56)CC4)CC3)ccnc2c1, the Potency [1] was 50.1 µM (active), the Potency [2] was “inactive” and the Potency [3] was “inactive”.
With Cc1nc(-c2ccc(OCC(C)C)c(C#N)c2)sc1C(=O)O the Potency [5] was 24.1 µM (active), the Potency [7] was “inactive” and the Potency [3] was 21.5 µM (active).
For NNc1nncc2ccccc12, the Potency [1] was 79.4 µM (active), the Potency [2] was “inactive” and the Potency [3] was “inactive”.
With C[C@@H](N)C1CCC(C(=O)Nc2ccncc2)CC1 (some centres undefined) the Potency [1] was “inactive”, the Potency [2] was “inactive” and the Potency [3] was “inactive”.
With S=c1nc[nH]c2nc[nH]c12 the Potency [5] was “inactive”, the Potency [2] was “inactive” and the Potency [3] was “inactive”.
With Cc1cccc(C#Cc2ccccc2)n1 the Potency [2] was “inactive” and the Potency [3] was “inactive”.
With N[C@@H](Cc1cc(I)c(Oc2cc(I)c(O)c(I)c2)c(I)c1)C(=O)O the Potency [5] was “inactive”, the Potency [3] was “inactive” and the Potency [8] was 6.1 µM (active). The Potency [9] was “inactive”.
For O=C(O)c1cccnc1Nc1cccc(C(F)(F)F)c1, the Potency [1] was “inactive”, the Potency [2] was “inactive” and the Potency [3] was “inactive”.
In the case of Cc1c(OCC(F)(F)F)ccnc1CS(=O)c1nc2ccccc2[nH]1 (centres undefined), the Potency [1] is reported as 50.1 µM (active), the Potency [6] is reported as “inactive” and the Potency [7] is reported as “inactive”. The Potency [3] was “inactive”.
